The text below walks through data of PubChem BioAssay (Tox21).

A number with no mark means an inactive call. Records with an inconclusive call do not appear. Active and inactive are the calls of the source. Unless noted, the call rests on the fitted dose curve; in most records, active means well fitted curve in the direction sought with a large enough effect in the repeat runs; inconclusive means weak or mixed curves; inactive means no such curve, though single readings can be large; an effect the other way counts as inactive or inconclusive.

A short description of assay [1]: qHTS RealTime-Glo MT Cell Viability Assay in HEK293 cells - 0 hour (AID 1224880). Further: top concentration of the series differs between compounds; nearly all actives have a fitted effect of over 45% in size. The gist of the method: (§1)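 HEK293 cells mixed with RealTime-Glo reagents (NanoLuc plus cell-permeant prosubstrate) at 600 cells/well, preincubated 5 h at 37 C/5% CO2, then given 23 nL compound in DMSO. Nonlytic luminescence from viable cells was read at 0, 8, 16, 24, 32 and 40 h.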
In general terms: qHTS replaces the single test concentration by a dilution series.

Assay [2] in a line: A CellTox Green Cytotoxicity Assay to monitor cytotoxicity in HepG2 cells - 0 hour (AID 1224882). Further: nearly all actives have a fitted effect of over 35% in size. The gist of the method: (§2)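 HepG2 cells were seeded together with the CellTox Green dye at 600 cells/well, left 5 h at 37 C/5% CO2, then given compounds in DMSO. Fluorescence from dye bound to dead-cell DNA was read repeatedly over 40 h of treatment at 37 C.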
Assay [3] in a line: A CellTox Green Cytotoxicity Assay to monitor cytotoxicity in HepG2 cells - 32 hour (AID 1224883). Further: nearly all actives have a fitted effect of over 50% in size. Further: potency means the concentration at half of the fitted maximal effect. The procedure, abridged:
as §2

Assay [4] in a line: A CellTox Green Cytotoxicity Assay to monitor cytotoxicity in HEK293 cells - 8 hour (AID 1224884). Further: nearly all actives have a fitted effect of over 35% in size. The procedure, abridged:
(§3)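 HEK293 cells premixed with CellTox Green dye were seeded at 600 cells/well and left 5 h at 37 C/5% CO2 before pin transfer of 23 nL compound in DMSO. Fluorescence from dye bound to dead-cell DNA was read during 40 h treatment.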

A short description of assay [5]: qHTS RealTime-Glo MT Cell Viability Assay in HepG2 cells - 16 hour (AID 1224885). Further: nearly all actives have a fitted effect of over 50% in size. The procedure, abridged:
(§4)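 Cell number in HepG2 cultures estimated from NanoLuc luminescence generated by metabolic reduction of a prosubstrate by living cells. The homogeneous, nonlytic format allowed repeated reads at 0, 8, 16, 24, 32 and 40 h of compound exposure.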

Assay [6] can be described thus: qHTS RealTime-Glo MT Cell Viability Assay in HEK293 cells - 8 hour (AID 1224887). Further: nearly all actives have a fitted effect of over 50% in size. Further: potency means the concentration at half of the fitted maximal effect. On activity change, negative = cytotoxicity: top concentration of the series differs between compounds. The procedure, abridged:
as §1

Assay [7] can be described thus: A CellTox Green Cytotoxicity Assay to monitor cytotoxicity in HEK293 cells - 16 hour (AID 1224888). Further: nearly all actives have a fitted effect of over 35% in size. The procedure, abridged:
as §3

The nature of assay [8]: qHTS RealTime-Glo MT Cell Viability Assay in HepG2 cells - 0 hour (AID 1224889). Further: nearly all actives have a fitted effect of over 50% in size. The gist of the method:
as §4

The nature of assay [9]: A CellTox Green Cytotoxicity Assay to monitor cytotoxicity in HepG2 cells - 8 hour (AID 1224890). Further: nearly all actives have a fitted effect of over 45% in size. The procedure, abridged:
as §2

A short description of assay [10]: qHTS assay to identify small molecule antagonists of the estrogen receptor alpha (ER-alpha) signaling pathway using the BG1 cell line in the presence of 0.1 nM 17-beta-estradiol - cell viability counter screen (AID 1259241). Further: nearly all actives have a fitted effect of over 40% in size. The gist of the method:
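Viability in VM7Luc4E2 cells after 22 hr compound exposure under 0.1 nM 17beta-estradiol stimulation, by CellTiter-Fluor.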

The nature of assay [11]: qHTS assay to identify small molecule antagonists of the androgen receptor (AR) signaling pathway using the MDA cell line in the presence of 0.5 nM R1881 - cell viability counter screen (AID 1259242). Further: nearly all actives have a fitted effect of over 45% in size. The procedure, abridged: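 MDA-kb2 cells (human breast carcinoma, stably carrying MMTV-luciferase reporter) were exposed to compounds with 0.5 nM R1881 (final) for 16 hr at 37C, 0% CO2; viability then read as live-cell protease fluorescence (CellTiter-Fluor, 30 min) in the same wells.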

Assay [12] has as its target Estrogen receptor (Homo sapiens) (UniProt P03372). Put plainly: qHTS assay to identify small molecule antagonists of the estrogen receptor alpha (ER-alpha) signaling pathway using the BG1 cell line in the presence of 0.1 nM 17-beta-estradiol (AID 1259244). Further: nearly all actives have a fitted effect of over 50% in size. The gist of the method: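 VM7Luc4E2 cells (endogenous full-length ER-alpha, stable 4xERE-luciferase) were grown 5 days in phenol red-free medium with charcoal-stripped FBS, then exposed 22 h at 37C to compounds plus 0.1 nM (final) 17beta-estradiol; ONE-Glo luminescence read-out.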

Assay [13] can be described thus: qHTS assay to identify small molecule HDAC inhibitors (AID 1259364). Further: nearly all actives have a fitted effect of over 45% in size. Further: potency means the concentration at half of the fitted maximal effect. On activity change, negative = inhibition: top concentration of the series differs between compounds. The procedure, abridged: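 Wild-type HCT-116 cells were plated overnight, exposed to compounds for 2 h at 37 °C, then given HDAC-Glo class I/II luminogenic reagent for 30 min at room temperature before luminescence was read.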
Assay [14] is described as follows: qHTS assay to identify small molecule HDAC inhibitors - cell viability counter screen (AID 1259365). The procedure, abridged: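 Cytotoxicity was gauged in wild-type HCT-116 cells after a brief 2hr treatment with DMSO-dissolved compounds at 37C and 5% CO2, using CellTiter-Glo luminescence developed for 30min at room temperature.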
Assay [15] is described as follows: qHTS assay to identify small molecule agonists of the sonic hedgehog signaling (Shh) pathway - cell viability counter screen (AID 1259366). Further: nearly all actives have a fitted effect of over 50% in size. The gist of the method:
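Stable Gli1-Luc NIH/3T3 clone, 2,000 cells/well. Compound exposure 24hr at 37C. Read-out: CellTiter-Fluor fluorescence.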

Assay [16] in a line: qHTS assay to identify small molecule antagonists of the sonic hedgehog signaling (Shh) pathway - cell viability counter screen (AID 1259367). Further: nearly all actives have a fitted effect of over 55% in size. The gist of the method:
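After a 4 hr settling period, 3T3 Gli1-Luc cells were treated with DMSO-dissolved chemicals and conditioned medium, kept 24 hr at 37C in 5% CO2, and assayed for viability by CellTiter-Fluor fluorescence following 1 hr reagent incubation.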

Assay [17] in a line: qHTS assay to identify small molecule phospholipidosis (PLD) inducers (AID 1259344; active means well fitted curve in the direction sought with a large enough effect; an effect the other way counts as inactive or inconclusive). The gist of the method: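 HepG2 cells grown on collagen I take up LipidTOX Red while exposed to compound for 24 h; after fixation they are imaged at 20x and pit metrics are extracted.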
Assay [18] in a line: qHTS RealTime-Glo MT Cell Viability Assay in HEK293 cells - 24 hour (AID 1224886). Further: nearly all actives have a fitted effect of over 50% in size. Further: potency means the concentration at half of the fitted maximal effect. On activity change, negative = cytotoxicity: top concentration of the series differs between compounds. The gist of the method: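 Homogeneous bioluminescent viability format in HEK293 cells (600 cells/well). Following 5 h at 37 C/5% CO2, 23 nL compound was pintooled; the signal was measured repeatedly during 40 h incubation.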
Assay [19] can be described thus: A CellTox Green Cytotoxicity Assay to monitor cytotoxicity in HEK293 cells - 32 hour (AID 1224881). Further: nearly all actives have a fitted effect of over 40% in size. The gist of the method: as §3
Assay [20] addresses Androgen receptor (Homo sapiens) (UniProt P10275). Description: qHTS assay to identify small molecule antagonists of the androgen receptor (AR) signaling pathway using the MDA cell line in the presence of 0.5 nM R1881 (AID 1259243). Further: nearly all actives have a fitted effect of over 50% in size. The gist of the method:
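MDA-kb2 human breast carcinoma cells carrying an MMTV-luciferase reporter (AR- and GR-responsive) were plated, rested 5 hr at 37C, dosed with compounds, then stimulated with 0.5 nM R1881 (final) for 16 hr; luminescence was read after ONE-Glo.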
On the % scale 0 is the no-effect control and ±100 the full control effect.

Estrogen receptor (Homo sapiens), sequence (P03372 whole entry, looked up): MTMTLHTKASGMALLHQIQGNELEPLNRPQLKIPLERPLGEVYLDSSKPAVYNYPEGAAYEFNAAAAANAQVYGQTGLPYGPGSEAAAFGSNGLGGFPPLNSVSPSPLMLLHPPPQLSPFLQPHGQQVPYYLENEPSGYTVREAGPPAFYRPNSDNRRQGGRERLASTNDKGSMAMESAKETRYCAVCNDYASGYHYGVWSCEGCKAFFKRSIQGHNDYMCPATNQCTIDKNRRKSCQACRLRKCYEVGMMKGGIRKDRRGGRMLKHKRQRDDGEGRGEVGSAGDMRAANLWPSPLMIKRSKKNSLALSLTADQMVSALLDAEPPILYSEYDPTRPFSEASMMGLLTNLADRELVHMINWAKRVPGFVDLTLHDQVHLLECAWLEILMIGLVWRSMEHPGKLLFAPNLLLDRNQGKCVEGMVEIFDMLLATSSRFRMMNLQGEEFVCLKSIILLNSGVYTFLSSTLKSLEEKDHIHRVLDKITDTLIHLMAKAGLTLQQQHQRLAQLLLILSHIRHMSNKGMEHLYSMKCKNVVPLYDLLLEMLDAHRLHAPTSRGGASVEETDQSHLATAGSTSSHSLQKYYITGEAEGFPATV
Androgen receptor (Homo sapiens), sequence (P10275 whole entry, looked up): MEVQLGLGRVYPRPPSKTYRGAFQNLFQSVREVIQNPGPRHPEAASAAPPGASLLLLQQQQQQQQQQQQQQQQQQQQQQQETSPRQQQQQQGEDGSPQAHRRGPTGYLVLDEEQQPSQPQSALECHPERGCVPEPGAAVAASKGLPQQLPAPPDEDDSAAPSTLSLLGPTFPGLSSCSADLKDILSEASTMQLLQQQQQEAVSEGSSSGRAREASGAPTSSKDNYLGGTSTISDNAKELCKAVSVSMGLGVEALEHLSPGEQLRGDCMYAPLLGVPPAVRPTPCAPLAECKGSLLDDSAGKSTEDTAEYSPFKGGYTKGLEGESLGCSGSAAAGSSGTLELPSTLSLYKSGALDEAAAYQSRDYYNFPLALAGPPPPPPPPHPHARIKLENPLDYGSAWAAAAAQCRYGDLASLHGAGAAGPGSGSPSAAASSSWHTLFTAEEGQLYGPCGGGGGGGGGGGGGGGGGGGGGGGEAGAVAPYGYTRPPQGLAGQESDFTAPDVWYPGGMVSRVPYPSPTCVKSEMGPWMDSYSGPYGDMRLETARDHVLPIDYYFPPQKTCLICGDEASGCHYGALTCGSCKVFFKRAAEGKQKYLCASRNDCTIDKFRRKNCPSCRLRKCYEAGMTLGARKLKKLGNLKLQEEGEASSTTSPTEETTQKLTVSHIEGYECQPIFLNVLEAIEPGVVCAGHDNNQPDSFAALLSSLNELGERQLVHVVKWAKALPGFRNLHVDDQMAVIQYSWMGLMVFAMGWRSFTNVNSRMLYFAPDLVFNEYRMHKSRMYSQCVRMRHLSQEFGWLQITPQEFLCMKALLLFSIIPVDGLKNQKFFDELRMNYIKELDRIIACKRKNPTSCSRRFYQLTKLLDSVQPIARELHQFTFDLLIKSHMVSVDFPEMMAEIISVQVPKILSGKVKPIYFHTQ

With `O=C(O)c1c2ccccc2cc2ccccc12`, the Potency result in assay [1], in assay [2], in assay [3], in [4], in assay [6] and in [7] was “inactive” in each case. Also, the Potency result in assay [8], in [9], in assay [10], in assay [11], in assay [12] and in [13] was “inactive” throughout. In addition, the Potency result in [15] and in assay [16] was “inactive” throughout. For the same compound, the call in assay [5] and in assay [14] was inactive.

For `CC1=CC(=C(c2ccc(N)cc2)c2ccc(N)cc2)C=CC1=N`, the activity change, negative = cytotoxicity was 12.8% [at 6.97 µM] in assay [1], -15.3% [at 6.97 µM] in assay [6], -17.9% [at 8.39 µM] in [10] and -17.7% [at 8.39 µM] in assay [14]. Moreover, the cytotoxicity in [2] is 0.461% [at 6.97 µM]. The values for the cytotoxicity increase in [3], in assay [4] and in assay [9] were 0.891% [at 6.97 µM], -4.58% [at 6.97 µM] and 1.46% [at 6.97 µM], respectively. The activity change, negative = cytotoxic in assay [5] is 0.128% [at 6.97 µM]. In addition, the activity change in assay [7] is -0.601% [at 6.97 µM, stronger effect = higher value]. Further, the viability change, negative = cytotoxic in assay [11] was -23% [at 8.39 µM]; in assay [16] it was -16.1% [at 8.39 µM]. Further, the Potency result in [17] is “inactive”. The activity change, negative = inhibition in assay [13] is -3.34% [at 8.39 µM].

For `COc1ccc(C(=O)Nc2ccccc2)cc1[N+](=O)[O-]`, the Potency result in [1], in assay [2], in assay [3], in assay [4], in assay [7] and in [8] was “inactive” in each case. Also, the Potency result in assay [9], in assay [10], in [11], in assay [12], in assay [15] and in assay [16] was “inactive” each time. The call in [5] and in [14] was inactive. Moreover, the Potency in assay [18] is 24.7 µM (active); in assay [6] it was 24.7 µM (active); in assay [13] it was 24.5 µM (active).

As for `Oc1ccc(Oc2ccccc2)cc1`, the Potency result in assay [1], in assay [2], in assay [4], in assay [7], in [8] and in assay [10] was “inactive” throughout. In addition, the Potency entry in assay [11], in assay [12], in [13] and in [16] was “inactive” each time. The figures for the Potency in assay [3], in assay [18] and in assay [6] were 36.9 µM (active), 16.5 µM (active) and 16.5 µM (active), respectively. Also, the outcome in [5] and in assay [14] was inactive.

`Cc1nc2sccn2c(=O)c1CCN1CCC(=C(c2ccc(F)cc2)c2ccc(F)cc2)CC1`: the Potency entry in [19], in [2], in [3], in [4], in [7] and in assay [8] was “inactive” each time. For the same compound, the Potency result in assay [9], in assay [10], in assay [11], in [13], in assay [15] and in assay [16] was “inactive” in each case. Also, the compound was called inactive in [5] and in assay [14]. The Potency in [18] is 3.38 µM (active); in [6] it was 3.01 µM (active).

In the case of `CCOC(C)OCC`, the Potency entry in assay [1], in assay [19], in assay [2], in assay [3], in assay [18] and in assay [6] was “inactive” throughout. The Potency entry in [8], in [9], in assay [10], in [11], in [17] and in assay [13] was “inactive” each time. Besides, the Potency entry in assay [16] was “inactive”. Moreover, the compound was called inactive in assay [5] and in [14].

On to `CCCCCCCCOCCCN`, for which the Potency entry in assay [19], in assay [2], in assay [3], in assay [4], in assay [18] and in assay [6] was “inactive” each time. Also, the Potency entry in assay [7], in [9], in assay [10], in [11], in assay [20] and in [12] was “inactive” throughout. Further, the Potency result in [13] is “inactive”. Also, the compound was called inactive in assay [5] and in [14].

On to `Cc1c(N=C=O)cccc1N=C=O`, for which the Potency result in assay [1], in assay [19], in assay [2], in [4], in assay [18] and in [6] was “inactive” in each case. The Potency result in assay [7], in assay [9], in [10], in assay [11], in assay [20] and in assay [12] was “inactive” each time. Also, the Potency result in assay [13] and in assay [15] was “inactive” throughout. Also, the compound was classed as inactive in [5] and in assay [14].

Regarding `C=C[Si]1(C)O[Si](C)(C=C)O[Si](C)(C=C)O[Si](C)(C=C)O1` (centres undefined), the Potency entry in [1], in [19], in assay [2], in assay [4], in assay [18] and in assay [6] was “inactive” throughout. Also, the Potency entry in [7], in assay [8], in assay [9], in assay [10], in [11] and in [13] was “inactive” each time. Besides, the Potency result in assay [15] was “inactive”. The compound was called inactive in assay [5] and in assay [14].
